Source: the supplement of paper PMC6607015
Counter-ions that a name gives are not always drawn.

tested on: A431; test: filipin (cholesterol) integrated intensity within LBPA endosomes, Z-score; higher = more cholesterol in LBPA endosomes; details: compound concentration in added solution (µM; 5 µl added to 20 µl cells): 10; 18 h
Procedure, shortened: (§1)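 Per-cell integrated LBPA or filipin intensity, whole-cell or within LBPA endosomes, is expressed as Z-scores normalised in AcuityXpress. HeLa MZ or A431 cells, 3,500 per well in 20 µl, sat on 5 µl of 10 µM compound solution in duplicate 384-well imaging plates for 18 h. They were then fixed in 4% PFA, stained, imaged in four 20× fields per well and segmented using MetaXpress.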

SMILES | filipin (z-score)
Cc1onc(-c2c(F)cccc2Cl)c1C(=O)N[C@@H]1C(=O)N2[C@@H]1SC(C)(C)[C@@H]2C(=O)O [Flucloxacillin sodium] | -0.348
CC1(C)S[C@@H]2[C@H](NC(=O)Cc3ccccc3)C(=O)N2[C@H]1C(=O)O [Benzylpenicillin sodium] | -0.427
COc1ccc2c(c1)C(=O)N(CCc1ccc(S(=O)(=O)NC(=O)NC3CCCCC3)cc1)C(=O)C2(C)C [Gliquidone] | -0.531
CCCCC[C@H](O)/C=C/[C@@H]1[C@@H](C/C=C\CCCC(=O)O)[C@@H](O)C[C@H]1O [Dinoprost trometamol] | -0.462
CCN(Cc1ccncc1)C(=O)C(CO)c1ccccc1 (stereo not drawn) [Tropicamide] | -0.52
CCN(CC)CCOc1ccc(C(=C(Cl)c2ccccc2)c2ccccc2)cc1 [Clomiphene citrate (Z,E)] | 2.72
CC(=O)c1ccc2c(c1)N(CCCN(C)C)c1ccccc1S2 [Acetopromazine maleate salt] | 1.18
Cn1c(=O)c2c(ncn2CC(O)CO)n(C)c1=O (stereo not drawn) [Diprophylline] | -0.554

tested on: HeLa MZ; test: as above; details: compound concentration in added solution (µM; 5 µl added to 20 µl cells): 10; 18 h
Procedure, shortened: as §1

SMILES | filipin (z-score)
O=c1cc(-c2ccc(O)c(O)c2)oc2cc(O)cc(O)c12 [Luteolin] | -0.425
CC(C)(O/N=C(\C(=O)N[C@@H]1C(=O)N2C(C(=O)[O-])=C(C[n+]3ccccc3)CS[C@H]12)c1csc(N)n1)C(=O)O [Ceftazidime pentahydrate] | -0.437
CC(=O)OCC(=O)[C@@]1(OC(C)=O)[C@@H](C)C[C@H]2[C@@H]3C[C@H](F)C4=CC(=O)C=C[C@]4(C)[C@@]3(F)[C@@H](O)C[C@@]21C [Diflorasone Diacetate] | -0.539
CN(C)CCn1nnnc1SCC1=C(C(=O)O)N2C(=O)[C@@H](NC(=O)Cc3csc(N)n3)[C@H]2SC1 [Cefotiam hydrochloride] | -0.711
CCCOc1ccc(C(=O)OCCN(CC)CC)cc1N [Proparacaine hydrochloride] | -0.0385
COc1ccc(NS(=O)(=O)c2ccc(N)cc2)nn1 [Sulfamethoxypyridazine] | -0.522
CCC(=O)O[C@]1(C(=O)SCF)[C@H](C)C[C@H]2[C@@H]3C[C@H](F)C4=CC(=O)C=C[C@]4(C)[C@@]3(F)[C@@H](O)C[C@@]21C [Fluticasone propionate] | -0.437
O=C(O)CCNC(=O)c1ccc(/N=N/c2ccc(O)c(C(=O)O)c2)cc1 [Balsalazide Sodium] | -0.346
CC(C)(C)NC[C@H](O)c1ccc(O)c(CO)c1 [Levalbuterol hydrochloride] | -0.476
NC(CO)C(=O)NNCc1ccc(O)c(O)c1O (stereo not drawn) [Benserazide hydrochloride] | -0.5
Cc1ccc(NC(=O)c2ccc(CN3CCN(C)CC3)cc2)cc1Nc1nccc(-c2cccnc2)n1 [Imatinib] | 3.74
Cc1cc2c(cc1S(N)(=O)=O)S(=O)(=O)CCC2 [Meticrane] | -0.558
O=C1O[C@H]([C@@H](O)CO)C(O)=C1O [Ascorbic acid] | -0.527
N=C(N)NCC1COC2(CCCCC2)O1 (stereo not drawn) [Guanadrel sulfate] | -0.438
CC[N+](C)(CC)CCOC(=O)C1c2ccccc2Oc2ccccc21 [Methantheline bromide] | -0.379
CO/N=C(\C(=O)N[C@@H]1C(=O)N2C(C(=O)O)=C(COC(N)=O)CS[C@H]12)c1ccco1 [Cefuroxime sodium salt] | -0.472
O=C(OCC(O)CO)c1ccccc1Nc1ccnc2cc(Cl)ccc12 (stereo not drawn) [Glafenine hydrochloride] | 0.0497
C[C@@H]1NC(=O)NC1=O [Methylhydantoin-5-(L)] | -0.338
CC1(C)O[C@@H]2C[C@H]3[C@@H]4C[C@H](F)C5=CC(=O)CC[C@]5(C)[C@H]4[C@@H](O)C[C@]3(C)[C@]2(C(=O)CO)O1 [Flurandrenolide] | -0.297
C/C(=C(\CCOP(=O)(O)O)SC(=O)c1ccccc1)N(C=O)Cc1cnc(C)nc1N [Benfotiamine] | -0.31

SMILES | filipin (z-score)
CN1CCN(CCCN2c3ccccc3Sc3ccc(S(=O)(=O)N(C)C)cc32)CC1 [Thioproperazine dimesylate] | 2.33
CN(C)CCOC(=O)C(c1ccccc1)C1(O)CCCC1 (stereo not drawn) [Cyclopentolate hydrochloride] | -0.209
Clc1cccc(Cl)c1NC1=NCCN1 [Clonidine hydrochloride] | -0.268
CCN(CC)CCc1nc(-c2ccccc2)no1 [Oxalamine citrate salt] | -0.374
N[C@H]1CONC1=O [(S)-(-)-Cycloserine] | -0.283
O=C(c1ccc(F)cc1)C1CCN(CCn2c(=O)[nH]c3ccccc3c2=O)CC1 [Ketanserin tartrate hydrate] | 0.808
C[N+](C)(CCOc1ccccc1)Cc1ccccc1.O=C([O-])c1cc2ccccc2cc1O [Bephenium hydroxynaphthoate] | -0.371
O=C1CCc2ccc(OCCCCN3CCN(c4cccc(Cl)c4Cl)CC3)cc2N1 [Aripiprazole] | 4.07
Nc1nc(F)nc2c1ncn2[C@@H]1O[C@H](CO)[C@@H](O)[C@@H]1O [Fludarabine] | -0.595
CN1CCc2cccc3c2[C@H]1Cc1ccc(O)c(O)c1-3 [R(-) Apomorphine hydrochloride hemihydrate] | -0.107
C[C@]12CCC(=O)C=C1C=C[C@@H]1[C@@H]2CC[C@@]2(C)[C@H]1CC[C@@]21CCC(=O)O1 [Canrenone] | 0.168
CN(C)[C@@H]1C(O)=C(C(N)=O)C(=O)[C@@]2(O)C(O)=C3C(=O)c4c(O)cccc4[C@@](C)(O)[C@H]3C[C@@H]12 [Tetracycline hydrochloride] | -0.698
Cc1onc(-c2c(F)cccc2Cl)c1C(=O)N[C@@H]1C(=O)N2[C@@H]1SC(C)(C)[C@@H]2C(=O)O [Flucloxacillin sodium] | -0.62
CC1(C)S[C@@H]2[C@H](NC(=O)Cc3ccccc3)C(=O)N2[C@H]1C(=O)O [Benzylpenicillin sodium] | -0.552
COc1ccc2c(c1)C(=O)N(CCc1ccc(S(=O)(=O)NC(=O)NC3CCCCC3)cc1)C(=O)C2(C)C [Gliquidone] | -0.598
CCCCC[C@H](O)/C=C/[C@@H]1[C@@H](C/C=C\CCCC(=O)O)[C@@H](O)C[C@H]1O [Dinoprost trometamol] | -0.236
CCN(Cc1ccncc1)C(=O)C(CO)c1ccccc1 (stereo not drawn) [Tropicamide] | -0.592
CCN(CC)CCOc1ccc(C(=C(Cl)c2ccccc2)c2ccccc2)cc1 [Clomiphene citrate (Z,E)] | 3.06
CC(=O)c1ccc2c(c1)N(CCCN(C)C)c1ccccc1S2 [Acetopromazine maleate salt] | 1.7
Cn1c(=O)c2c(ncn2CC(O)CO)n(C)c1=O (stereo not drawn) [Diprophylline] | -0.628
